KCNH2 3.1 inh: blocks the human KCNH2 3.1 channel isoform | U2OS KCNH2 3.1, thallium flux FluxOr; hits give low values | activity change, % (tested at about 1.8 µM) | 340,000 tested, 0.95% active | AID 720553;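 active = maximum activity change below -70%; inconclusive = maximum activity change from -70% to -50%; inactive = maximum activity change above -50%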;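 also: thallium influx rate constant from kinetic fluorescence after stimulation buffer; % is scaled to controls: 0 for no effect and ±100 for the full control effect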
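Channel expression came from 3.1 mutant virus (1.77 x 10^8 /mL) applied to suspended U2OS cells for 4 h. Flux was tracked with FluxOr dye plus Red40 quencher, and kinetic rate constants normalized to controls.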
Menin-MLL FL inh: displaces fluorescein MLL peptide from human menin | FP activity change, % at 61.4 µM | Fluorescence polarization, fluorescein-MLL peptide displacement from menin | 290,000 tested, under 10 active | AID 1766; active = well fitted curve in the direction sought with a large enough effect in the polarisation, not every such curve was filed as active; inconclusive = small, poorly fitted or top-dose-only effect, or effect the other way, or a change in a side signal; inactive = no such curve, though single readings can be large or run the other way; the % refers to the polarisation; also: % of control where 0% means no effect
hERG WT inh: KCNH2 (human, wildtype) channel inhibition; Q12809; activity change, % at 1.84 µM; 340,000 tested, 0.37% active; U2OS, BacMam KCNH2, thallium flux FluxOr; hits give low values;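 active = maximum activity change below -70%; inconclusive = maximum activity change between -70% and -50%; inactive = maximum activity change above -50%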; also: % is scaled to controls: 0 for no effect and ±100 for the full control effect
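U2OS cells were transduced with wild-type KCNH2 virus (2.03 x 10^8 / mL) for 4 h at room temperature, then cultured overnight at 37 C. Thallium flux was read with FluxOr dye. Rate constants were normalized to DMSO controls.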
MLL CXXC-DNA inh: inhibitors of human MLL CXXC domain-DNA interaction; AID 2662; Q03164; MLL-CXXC / FITC-HOXA9 DNA fluorescence polarization; 290,000 tested, 0.037% active; Potency, µM (highest dose often 115 µM), without a hit: at the top dose activity change, negative = inhibition, most hits filed as inhibitors; active = well fitted inhibition curve with a large enough effect in the polarisation, with a control signal flat, not every such curve was filed as active; inconclusive = small, poorly fitted or top-dose-only effect, or effect the other way, or a change in a side signal; inactive = no such curve, though single readings can be large or run the other way; the % refers to the polarisation; also: potency is read from the fitted curve at half-maximal effect
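Fluorescence polarization: 7 uM MLL-CXXC (stock) preincubated 5 min with compounds, then 50 nM fluorescein-HOX-A9 DNA (stock) added; 30 min ambient. Buffer 50 mM Tris-HCl pH 7.5, 50 mM NaCl, 1 mM DTT, 0.05% BSA.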
Menin MLL FP TR: displaces Texas Red mutant MLL peptide from human menin. O00255. 270,000 tested, 0.23% active. Potency, µM (highest dose often 61.6 µM), for inactives: at the top dose FP activity change, negative = inhibition, actives largely listed as inhibitors. Menin + Texas Red MLL mutant peptide, fluorescence polarization; active = well fitted inhibition curve with a large enough effect in the polarisation, with a control signal flat, not every such curve was filed as active; inconclusive = small, poorly fitted or top-dose-only effect, or effect the other way, or a change in a side signal; inactive = no such curve, though single readings can be large or run the other way; the % refers to the polarisation; also: potency is read from the fitted curve at half-maximal effect; % of control where 0% means no effect
Target sequence (O00255 whole entry, looked up): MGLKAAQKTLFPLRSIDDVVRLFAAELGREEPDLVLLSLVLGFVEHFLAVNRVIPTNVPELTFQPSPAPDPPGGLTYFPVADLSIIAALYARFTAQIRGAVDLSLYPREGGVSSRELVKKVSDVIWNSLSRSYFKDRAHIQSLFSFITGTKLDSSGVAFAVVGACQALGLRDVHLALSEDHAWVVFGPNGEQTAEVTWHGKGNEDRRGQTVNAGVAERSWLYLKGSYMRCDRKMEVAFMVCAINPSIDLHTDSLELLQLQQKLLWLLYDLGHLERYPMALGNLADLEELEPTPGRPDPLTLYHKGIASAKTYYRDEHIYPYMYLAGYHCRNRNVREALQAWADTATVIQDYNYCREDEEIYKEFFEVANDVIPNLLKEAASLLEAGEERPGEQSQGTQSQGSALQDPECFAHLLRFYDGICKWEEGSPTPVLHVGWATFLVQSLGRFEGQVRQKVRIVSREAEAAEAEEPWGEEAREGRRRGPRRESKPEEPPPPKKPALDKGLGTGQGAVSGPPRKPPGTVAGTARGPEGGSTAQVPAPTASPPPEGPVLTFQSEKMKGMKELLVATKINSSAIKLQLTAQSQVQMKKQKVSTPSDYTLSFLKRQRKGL
An asterisk follows results filed as active; i = inactive; u = inconclusive; x = no result shown; [ ] = remark or other dose. Shown are actives, neighbours in structure and some others; about 1.1% of the full set was active somewhere.

SMILES	KCNH2 3.1 inh	Menin-MLL FL inh	hERG WT inh	MLL CXXC-DNA inh	Menin MLL FP TR
COCCOC(=O)C(C#N)c1nc2ccccc2nc1N1CCN(Cc2ccccc2)CC1 (stereo not drawn)	-87.6*	0.9	-11.0	-15.7%	2.0%
COC(=O)c1cc(NC(=O)c2cc(C)oc2C)cc(C(=O)OC)c1	-14.3	4.4	-193.1*	3.9%	-23.2%
Cc1cc(S(=O)(=O)c2ccc(Cl)cc2)nc(S(=O)(=O)c2ccc(Cl)cc2)c1C#N	-73.5*	x	1.8	x	x
CC(=O)Nc1cccc(/C(C)=N/Nc2ccc(S(=O)(=O)Nc3ccccc3C(=O)O)cc2[N+](=O)[O-])c1	-5.9	x	-3.4	x	x
CCN(CC)CCCN(C(=O)c1ccco1)c1nc(-c2ccc(Cl)cc2)cs1	-80.0*	-10.3	-42.4	u	-16.9%
COc1ccc(CCN(C)CC(O)COc2c(C)ccc(C)c2C)cc1OC (stereo not drawn)	u	-3.0	x	17.0%	u
COc1ccccc1C1(O)CCN(CC(=O)Nc2nc(-c3ccccc3)cs2)CC1	-86.3*	0.5	6.9	-3.0%	-14.6%
CCOC(=O)C1(CCOc2ccccc2)CCN(Cc2ccc(OCCO)cc2)CC1	-109.8*	-2.3	-77.0*	-7.7%	-22.5%
COc1ccc(C)cc1NC(C)C(=O)NC(=O)NC1CCCCC1 (stereo not drawn)	-97.3*	x	-3.0	x	x
CC(C)=CCC/C(C)=C/CO/N=C1/C[C@@H](O)[C@@H](O)[C@@H]2[C@@H]3C(=O)N([C@@H](C)c4ccccc4)C(=O)[C@H]3CC[C@H]12	x	-2.6[11.7 µM]	x	x	-19.7%[11.7 µM]
Cc1cc(C)n(CC(=O)O)n1	-182.5*	-0.4	-6.9	-6.6%	-6.6%
COc1ccc(NC(=O)c2cc(-c3ccccc3)on2)cc1OC	-76.5*	-3.0	3.9	-3.1%	15.5%
c1ccc(C[C@H]2CN=C(Nc3ccccc3)N2CCC2CCCC2)cc1	-94.1*	x	18.2	x	x
COc1ccc(N2CCN(c3ncnc4scc(-c5ccccc5)c34)CC2)cc1	-22.5	0.2	3.7	3.4%	-22.5%
O=C(/C=C/c1ccc(N2CCC(c3ccccc3)=N2)cc1)c1ccccc1	x	u	-73.7*	u	u
Cc1cc(OC(=O)C(C)(C)C)c([N+](=O)[O-])c(=O)[nH]1	1.6	0.8	i	-1.4%	-1.2%
O=C(CSc1nc2ccccc2c(=O)n1Cc1ccco1)N1CCN(c2ccccc2)CC1	-107.0*	2.5	-103.5*	-4.6%	-21.9%
COC(=O)c1oc2ccc(Br)cc2c1NC(=O)CN1CCN(C)CC1	-20.6	x	13.7	x	x
CCc1ccc(/C(C)=N/NC(=O)CNC(=O)/C=C/c2ccco2)cc1	8.5	x	6.2	x	x
C=CCn1c(SCc2c(Cl)cccc2Cl)nnc1-c1cccnc1	-120.3*	1.5	3.1	-0.1%	0.4%
COc1ccc(C(=O)CNc2cccc(F)c2)cc1	-90.9*	-8.0	1.9	u	-14.9%
COc1ccc(NC(=S)Nc2ccc3snnc3c2)cc1	-83.0*	7.7	3.9	8.4%	u
O=C(CN1CCc2ccccc21)NC(=O)NCc1ccccc1	7.8	u	2.2	-6.3%	u
O=Cc1cc([N+](=O)[O-])ccc1N1CCN(Cc2ccc3c(c2)OCO3)CC1	-86.4*	6.6	u	1.0%	24.6%
Cc1ccccc1C(=O)NNC(=O)C(C)N1C(=O)c2ccccc2C1=O (stereo not drawn)	-73.0*	1.9	-8.3	11.0%	-6.0%
SMILES	KCNH2 3.1 inh	Menin-MLL FL inh	hERG WT inh	MLL CXXC-DNA inh	Menin MLL FP TR
C/C=C(\C)C(=O)NCCN1C2=NC[C@H](Cc3ccccc3)N2C[C@H]1Cc1ccc(O)cc1	-10.2	-10.9	3.0	-1.1%	-27.5%
Cc1[nH]n(-c2ccccc2)c(=O)c1N=Nc1ccc(C(=O)O)cc1	-10.1	-2.5	-12.8	2.1%	u
Cc1cc(Sc2nnc(/N=C/N(C)C)s2)c2ccccc2n1	-30.7	4.7	39.1	-0.3%	x
CCC(=O)Oc1ccc(C(=O)Nc2ccc([N+](=O)[O-])cc2)cc1	9.3	-1.0	-158.9*	14.0%	12.5%
COc1ccc(NC(=O)CN2CCN(CC(=O)Nc3ccc(OC)cc3)CC2)cc1	-107.8*	2.3	-91.9*	-3.1%	1.3%
NC(=O)COC(=O)CC(c1ccccc1)c1ccccc1	-94.1*	0.8	8.3	-9.0%	-10.7%
